An excerpt weighted towards active compounds, which were near 6.1% of everything screened.
D1 antag: blocks dopamine activation of the human D1 receptor | HEK293 TREx D1 cells, calcium flux, dopamine EC80; hits give low values | activity change, negative = inhibition, % at 10 µM | 360,000 compounds, 3.2% hits; in the data active = activity change below about -30%
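Tetracycline-induced HEK293 T-REx cells with force-coupled D1 receptor were loaded with a no-wash calcium dye. Compound was added after a 10 s baseline and read kinetically for 180 s; EC80 dopamine was then added and calcium flux followed another 180 s.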
D1 agonist: human D1 receptor agonism. P21728. HEK293 T-REx D1 cells, calcium flux, agonist mode. activation, % at 2 µM. 360,000 compounds, 1% hits. AID 504660; in the data active = activation above about 30%
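Agonism was scored from calcium flux recorded over 180 s (1 read/s) after pintool compound addition, following a 10-cycle baseline. Cells were inducible force-coupled HEK293 TREx D1, plated overnight at 30 C and loaded with no-wash calcium dye.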
D3 antag: blocks the human D3 dopamine receptor; P35462; D3R cells, DiscoveRx beta-arrestin luminescence, antagonist mode; hits give low values; max response, negative = inhibition, %; 360,000 compounds, 2.5% hits; in the data active = max response below about -50%; inconclusive = no clear call, values can overlap the other calls
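Cells plated overnight at 1500 cells/well, then exposed to library compounds with dopamine controls for 90 minutes at 37 degrees C. DiscoveRx reagent added for 30–60 minutes at room temperature; luminescence read, quantitative HTS format.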
D1 potentiator: potentiators of human D1 dopamine receptor. HEK293 TREx D1 cells, calcium flux, dopamine EC20 potentiation. potentiation, % at 10 µM. 360,000 compounds, 0.036% hits. AID 504651; in the data active = potentiation above about 30%
ERG Ets-DNA blk: ERG Ets/DNA interaction inhibition; P11308; fluorescence polarization, His-ERG Ets domain / labelled DNA; Potency, µM (series often up to 76.9 µM), most hits filed as inhibitors; 370,000 compounds, 0.028% hits; AID 624246; active = well fitted inhibition curve with a large enough effect in the polarisation, with a control signal flat; inconclusive = small, poorly fitted or top-dose-only effect, or effect the other way, or a change in a side signal; inactive = no such curve, though single readings can be large or run the other way; the % refers to the polarisation;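 note: polarization taken with two DNA probes labelled with fluorescein and Texas red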
Target sequence (P11308 whole entry, looked up, the tested form may be a part): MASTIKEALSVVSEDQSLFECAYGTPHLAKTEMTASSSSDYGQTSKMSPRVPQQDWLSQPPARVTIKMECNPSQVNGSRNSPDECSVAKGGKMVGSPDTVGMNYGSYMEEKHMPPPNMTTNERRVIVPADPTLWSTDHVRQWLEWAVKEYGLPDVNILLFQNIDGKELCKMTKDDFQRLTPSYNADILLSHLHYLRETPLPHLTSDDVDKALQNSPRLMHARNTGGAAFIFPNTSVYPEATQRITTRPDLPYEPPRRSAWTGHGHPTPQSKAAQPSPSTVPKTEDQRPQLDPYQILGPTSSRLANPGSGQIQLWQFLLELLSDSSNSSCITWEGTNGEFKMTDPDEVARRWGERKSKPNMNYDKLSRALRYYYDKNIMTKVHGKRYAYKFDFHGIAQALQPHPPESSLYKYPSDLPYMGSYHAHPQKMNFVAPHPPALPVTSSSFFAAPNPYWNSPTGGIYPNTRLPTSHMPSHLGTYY
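His-tagged ERG Ets domain (1 uM in the protein solution; 300mM KCl, 50mM Tris-HCl, 1mM EDTA, 1mM DTT, pH 7.5) received compound, then a probe mix of 5 nM fluorescein-DNA and 100nM Texas-615-DNA. Fluorescence polarization was read for both dyes.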
D3 ag: agonists of human D3 dopamine receptor | 410,000 compounds, 0.58% hits | max activation, % | P35462 | AID 652048 | D3R DiscoveRx beta-arrestin cells, luminescence, 90 min; in the data active = max activation above about 30%
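Cells at 1500/well, incubated overnight, then treated with pinned compounds (dopamine as control) for 90 min at 37 degrees C. DiscoveRx reagent added for 30 - 60 minutes at room temperature; luminescence read.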
Large screens that a line does not name were inactive; ! = a repeat was not active.

N#Cc1cn(CC(=O)N2CCCc3ccccc32)c2ccccc12	none
N#C/C(=C\c1sc(N2CCOCC2)nc1-c1ccccc1)C(=O)Nc1cccc2ccccc12	D1 agonist 40.1 (no result: D3 antag, ERG Ets-DNA blk, D3 ag)
NC(=O)c1ccc(N=C2C(=O)Nc3ccc([N+](=O)[O-])cc32)cc1	D3 antag -62
O=C(Cc1csc(Nc2nc(=S)[nH]c3ccccc23)n1)NCc1ccc(Cl)cc1	D1 antag -97
COc1ccc(NC(=O)N2CCCc3ccccc32)cc1OC	D1 antag -54.9
CN1CCN(C(=O)CCCOc2ccc(Cl)cc2Cl)CC1	D3 antag -53.3
COc1ccc(/C=C/C(=O)N2CCN(c3ccccc3)CC2)cc1S(=O)(=O)N1CCOCC1	none
CCn1c(SCc2c(Cl)cccc2Cl)nc2nc3c(cc2c1=O)CCCC3	none (no result: D1 antag, D1 agonist, D1 potentiator)
Cc1nnc(NC(=O)c2ccco2)s1	D1 antag -52
COc1cccc(-n2cc(C(=O)NCCc3ccc(C)cc3)c3ccccc3c2=O)c1	D1 antag -48 (no result: D3 antag)
CN1CCN(C(=O)c2ccc(COc3ccc(Cl)cc3Cl)cc2)CC1	D1 antag -54.5, D3 antag -88.7 (no result: ERG Ets-DNA blk)
Cn1nnnc1SCCNCc1ccc(OCc2ccccc2)cc1	none (no result: D3 antag)
CCCCn1c(CCC)nc([N+](=O)[O-])c1Sc1ccc(Cl)cn1	none
CCOC(=O)CC1(NC(=O)C2CCC(=O)N(Cc3ccccc3OC)C2)CCCCC1 (stereo unspecified)	none
COc1ccccc1NC(=S)NC1CCCCCCCCCCC1	D3 antag -79
O=[N+]([O-])c1ccc(O)c(C2=NNC(c3ccccc3F)C2)c1 (stereo unspecified)	D1 antag -33, D3 antag -121
CC(OC(=O)c1ccc(NC(=O)CC#N)cc1)C(=O)NCCC1=CCCCC1 (stereo unspecified)	none
CC(=O)Nc1ccc(-n2cnnn2)cc1	none
O=C(NC(Cc1ccccc1)C(=O)O)C1CCN(S(=O)(=O)c2cccc(C(F)(F)F)c2)CC1 (stereo unspecified)	none
Cc1csc(=O)n1CC(=O)OCC(=O)Nc1ccc(C(N)=O)cc1	none
CCC1Oc2ccccc2N(CC(=O)NCCN2CCc3ccccc3C2)C1=O (stereo unspecified)	D3 antag -53 (no result: ERG Ets-DNA blk)
O=C(c1ccc(F)cc1)C1CCN(C(=O)c2ccccc2)CC1	none
COc1cc(NC(=O)CCN2CCN(c3ccccc3F)CC2)cc(OC)c1	D1 antag -42 (no result: ERG Ets-DNA blk)
COC(=O)CN1C(=S)N(c2ccc(F)cc2)C(=O)C1CC(=O)Nc1ccc(F)cc1 (stereo unspecified)	D1 antag -51, D3 antag inconclusive
O=C1c2cccc3cccc(c23)C(=O)N1c1ccc(O)cc1	none
COc1ccccc1/C=C/C(=O)OC(C)CN1CCCCC1 (stereo unspecified)	D3 antag -60
CC(=O)c1ccc(OCC(=O)c2ccc(-c3ccccc3)cc2)cc1	none
O=C(CCCOc1ccccc1)NN1C(=O)NC2(CCCCC2)C1=O	D1 antag -43
O=C(Cn1ncc2c3ccccc3n(Cc3ccccc3)c2c1=O)NCCN1CCOCC1	none
Oc1c(Cl)cc(CN2CCOCC2)c2cccnc12	D3 antag inconclusive
NC(=O)c1ccccc1OCC(=O)Nc1ccc2c(c1)OCCO2	none
COC1=C(Nc2ccc(O)cc2)C(=O)c2ccccc2C1=O	none
COc1ccc(C(NC(=O)/C=C/c2ccco2)c2ccc(OC)c(OC)c2)cc1OC	D3 antag -56
CCN(CC)CCOC(=O)c1cc(Cl)c(N)cc1OC	D3 antag -58
CC(=O)C1=CCC(c2ccccc2)N(S(=O)(=O)c2ccccc2)C1 (stereo unspecified)	none (no result: D1 antag, D1 agonist, D1 potentiator, ERG Ets-DNA blk)
Cc1ccc(-c2c(C(=O)N/N=C/c3ccoc3)nnn2-c2nonc2N)cc1	D1 agonist 44
Cc1ccc(N(C(=O)c2csnn2)C(C(=O)NC(C)(C)C)c2ccccn2)cc1 (stereo unspecified)	none
CCOC(=O)c1c(C)[nH]c(C)c1S(=O)(=O)NCC(=O)Nc1cccc(Cl)c1	none (no result: D3 antag)
CCOC(=O)c1ccc(S(=O)(=O)NCCNCc2ccccc2)cc1	none (no result: D1 antag, D1 agonist, D1 potentiator)
O=c1c2c(nc3nc(NCc4ccccc4Cl)[nH]n13)CCC2	D1 antag -36 (no result: D3 antag, ERG Ets-DNA blk, D3 ag)
COc1ccccc1Cn1c(=S)[nH]c2cc(C(=O)NCc3cccnc3)ccc2c1=O	D1 antag -31
O=C(COC(=O)c1cc(-c2ccccc2)nc2ccccc12)Nc1ccc2c(c1)OCO2	D1 antag -42
O=C(NCc1ccc(F)cc1)C(c1ccccc1)N(C(=O)c1csnn1)c1ccccc1 (stereo unspecified)	none
O=C1CC2(CCCC2)CC(=O)N1CCCCN1CCN(c2ncccn2)CC1	D3 antag -100
O=C(CCN1CCN(c2ccccc2F)CC1)Nc1cccc(F)c1	D1 antag -43, D3 antag -63
CCc1nnc(NC(=O)CN2CCN(Cc3cccc(Cl)c3)CC2)s1	D3 antag -52
COc1ccc(-c2cc3c(=O)n(CC(=O)NCCCN4CCN(Cc5ccccc5)CC4)ncn3n2)cc1	D3 antag -66.9
CCC(C)NC(=O)CCc1c(C)nc2c(c(C)nn2-c2ccc(C)cc2)c1C (stereo unspecified)	none (no result: D3 antag)
COc1ccc(S(=O)(=O)N(CCc2ccccc2)CC(=O)NCc2ccccc2)cc1OC	none (no result: D3 antag)
CC(C)CN1CCN(CCCc2ccccc2)C(CCO)C1 (stereo unspecified)	none
CCOCCCn1c(SCC(=O)Nc2cccc(OC)c2)nc2ccccc2c1=O	D1 antag -46!
O=S(=O)(c1ccc(OCc2ccc(Br)cc2)cc1)N1CCOCC1	none (no result: D1 potentiator)
COc1cccc(NC(=O)c2ccc(NCCCN3CCC(C)CC3)c([N+](=O)[O-])c2)c1	D3 antag -54
Nc1cccc(N2C(=O)c3cccc4c(N)ccc(c34)C2=O)c1	D1 agonist 156.0, ERG Ets-DNA blk inconclusive
COc1ccc(CC(=O)Nc2c(C(=O)N3CCN(c4ccccc4)CC3)oc3ccccc23)cc1OC	D1 antag -31!
Cc1cc(C)c2c(N)c(-c3nc4ccccc4[nH]3)sc2n1	none
Cc1nc2c(C#N)cnn2c2c1CCN2CC1CCCO1 (stereo unspecified)	D3 ag 43.1
Cc1ccc(OCc2cc(=O)n3c4c(sc3n2)CCCC4)c(C)c1	none (no result: D3 antag)
O=C(N/N=C/c1c(O)n(-c2ccc(Cl)cn2)c(=O)c2ccccc12)c1ccncc1	D1 agonist 44.5
Cc1ccc(C2=NN(C(=O)CCC(=O)O)C(c3cccc([N+](=O)[O-])c3)C2)cc1 (stereo unspecified)	D3 antag -58
COc1ccccc1CNS(=O)(=O)c1ccc2c(c1)CC(C)N2C(=O)C1CC1 (stereo unspecified)	none
COc1cc2ccccc2cc1C(=O)Nc1ccc2oc(-c3cc(Br)ccc3Cl)nc2c1	none (no result: D3 antag)
